Assay results: the supplement of paper PMC7695840
Counter-ions that a name gives are not always drawn.

Test system: Staphylococcus aureus MW2 (mecA+)
Assay: normalized DsRed fluorescence (growth of mecA+ strain) (fraction of control range); higher = more growth of mecA+ strain
Details: compound concentration: 150 uM; cefoxitin: subinhibitory; fluorescent label: DsRed
Summary of the method: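 In 1536-well plates holding 150 μM compound (1.5% DMSO), a 1:1 mix of pre-induced S. aureus MW2 cells was added at 5 µL/well, in one replicate. One strain carried the gene and DsRed, the other lacked the gene and carried GFP, and the LB held a subinhibitory antibiotic dose chosen daily. Plates stood unshaken for 20 h at 37 °C, 90% humidity, before DsRed (540/590) and GFP (485/520) readings, which were scaled per plate to single-strain control medians, with plates high in untreated ratio and rows above DsRed/GFP 10 dropped.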

In order of rising “normalized DsRed fluorescence” value:
1. CCN(CC)C(=O)c1ccc(O)c(OC)c1  0.0959
2. COC1=CC(=O)C[C@@H](C)[C@]12Oc1c(Cl)c(OC)cc(OC)c1C2=O  0.425
3. CN1C2CCCC1CC(NC(=O)c1nn(C)c3ccccc13)C2 (stereo not given)  0.441
4. O=C1C(O)=C([C@H]2CC[C@H](c3ccc(Cl)cc3)CC2)C(=O)c2ccccc21 [Atovaquone (Atavaquone)]  0.498
5. CC(C)c1nc(N(C)S(C)(=O)=O)nc(-c2ccc(F)cc2)c1/C=C/[C@@H](O)C[C@@H](O)CC(=O)O  0.514
6. CC1=NN(c2ccccc2)C(=O)C1 [Edaravone (MCI-186)]  0.531
7. CN1CCc2cccc3c2[C@H]1Cc1ccc(O)c(O)c1-3  0.543
8. CCOc1ccc(Cc2cc([C@@H]3O[C@H](CO)[C@@H](O)[C@H](O)[C@H]3O)ccc2Cl)cc1 [Dapagliflozin]  0.557
9. N[C@H]1C(O)O[C@H](CO)[C@@H](O)[C@@H]1O (stereo not given in full)  0.564
10. CCN(CC)C(=O)C1(c2ccccc2)CC1CN (stereo not given)  0.617
11. CCCC(=O)Nc1ccc(OCC(O)CNC(C)C)c(C(C)=O)c1 (stereo not given)  0.62
12. Nc1nc(=O)n([C@@H]2CS[C@H](CO)O2)cc1F [Emtricitabine]  0.622
13. O=C1c2ccccc2C(=O)C1c1ccccc1 [Phenindione (Rectadione)]  0.634
14. NCCCC[C@H](N[C@@H](CCc1ccccc1)C(=O)O)C(=O)N1CCC[C@H]1C(=O)O  0.642
15. N=C(N)N  0.654
16. CCCc1nn(C)c2c(=O)[nH]c(-c3cc(S(=O)(=O)N4CCN(C)CC4)ccc3OCC)nc12  0.655
17. CC#CCn1c(N2CCC[C@@H](N)C2)nc2c1c(=O)n(Cc1nc(C)c3ccccc3n1)c(=O)n2C  0.667
18. CC(C)(C)NCC(O)COc1cccc2c1CC(O)C(O)C2 (stereo not given)  0.671
19. COc1cc(NC(C)CCCN)c2ncccc2c1 (stereo not given)  0.672
20. C/C=C/c1ccc(OC)cc1  0.71
21. COc1ccc(C[C@@H]2c3cc(OC)c(OC)cc3CC[N@+]2(C)CCC(=O)OCCCCCOC(=O)CC[N@@+]2(C)CCc3cc(OC)c(OC)cc3[C@H]2Cc2ccc(OC)c(OC)c2)cc1OC [Cisatracurium besylate (Nimbex)]  0.713
22. COc1cc(Nc2c(C#N)cnc3cc(OCCCN4CCN(C)CC4)c(OC)cc23)c(Cl)cc1Cl [Bosutinib (SKI-606)]  0.727
23. CC(C)NCC(O)c1ccc(O)c(O)c1 (stereo not given) [Isoprenaline hydrochloride]  0.758
24. CC(C)[C@H](N)C(=O)OCCOCn1cnc2c(=O)nc(N)[nH]c21 [Valaciclovir HCl]  0.782
25. COc1ccc2cc(CCC(C)=O)ccc2c1  0.79
26. CN1CCOC(c2ccccc2)c2ccccc2C1 (stereo not given)  0.81
27. CC(C)(Sc1cc(C(C)(C)C)c(O)c(C(C)(C)C)c1)Sc1cc(C(C)(C)C)c(O)c(C(C)(C)C)c1  0.839
28. CC1(C)NC(=O)N(c2ccc([N+](=O)[O-])c(C(F)(F)F)c2)C1=O  0.86
29. COCCCOc1ccnc(C[S+]([O-])c2nc3ccccc3[nH]2)c1C (stereo not given)  0.865
30. C[n+]1ccccc1/C=N/O  0.9
31. Cc1cccc(N(C)C(=S)Oc2ccc3ccccc3c2)c1  0.911
32. CN(Cc1cc(Br)cc(Br)c1N)C1CCCCC1  0.919
33. Clc1ccc2c(c1)CCc1cccnc1C2=C1CCNCC1 [Desloratadine]  0.936
34. CCOC(=O)[C@H](CCc1ccccc1)N[C@H]1CS[C@H](c2cccs2)CN(CC(=O)O)C1=O [Temocapril HCl]  0.936
35. COc1cc(C2Oc3ccc(C4Oc5cc(O)cc(O)c5C(=O)C4O)cc3OC2CO)ccc1O (stereo not given) [Silymarin (Silybin B)]  0.987
36. OCCOCCN1CCN(C2=Nc3ccccc3Sc3ccccc32)CC1 [Quetiapine fumarate (Seroquel)]  1.15
37. CC(=O)N(O)CCCCCNC(=O)CCC(=O)N(O)CCCCCNC(=O)CCC(=O)N(O)CCCCCN  1.26
38. COC(=O)C1=C(C#N)NC(C)=C(C(=O)OC(C)C)C1c1cccc([N+](=O)[O-])c1 (stereo not given) [Nilvadipine (ARC029)]  1.55
39. OCCN1CCN(CCCN2c3ccccc3Sc3ccc(C(F)(F)F)cc32)CC1  1.68
40. N[C@H](C(=O)O)[C@H](O)c1ccc(O)c(O)c1 [Droxidopa (L-DOPS)]  1.79
